The values that follow come from PubChem BioAssay (EPA / NIEHS).

The nature of experiment [1]: ACEA_ER_80hr: ACEA Biosciences xCELLigence Real-Time Cell Analysis on Estrogen Receptor Agonism for Proliferation (AID 2282667; active means hit-call score of the fitted dose curve at least 0.9, where 1 is the maximum). The conditions noted are these: T47D proliferation, impedance (xCELLigence), 80 h. In short, it runs like this: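 Impedance readout (RT-CES) of T47D proliferation at 80 h post-dose; gain of signal vs DMSO baseline. Compounds: 8 conc, 1:4 serial, top 100 uM final, ≤0.5% DMSO; biological duplicate.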

The nature of experiment [2]: APR_HepG2_CellCycleArrest_24hr: Apredica 24-hour HepG2 Assay for Cell Cycle Arrest (AID 2282905).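 Further: cell cycle arrest scored as ratio of 2N to 4N nuclear DNA content.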 The conditions noted are these: imaging, actives raise or lower the signal. In short, it runs like this:
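Compounds (0.39 to 200 uM, final DMSO 0.5% v/v) are applied to HepG2 cells for 24 hours; cells are then fixed, permeabilized and nuclei labeled with Hoechst 33342. Automated imaging measures DNA content, and activity is fitted in both directions against DMSO.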

A short description of experiment [3]: APR_HepG2_CellLoss_24hr: Apredica 24-hour HepG2 Assay for Cell Loss (AID 2282908).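 On AC50: fit in both directions so a hit may be cell loss or gain.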 The note with it: high-content imaging. In a few lines:
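Nuclear count serves as the viability measure: treated cells are fixed, permeabilized and labelled with Hoechst 33342, and six images per well are analysed to identify valid nuclei. Doses span 0.39–200 uM, and activity in either direction is scored against DMSO.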

Experiment [4] can be described thus: APR_HepG2_MicrotubuleCSK_24hr: Apredica 24-hour HepG2 Assay for Microtubule CSK Stabilty (AID 2282909). The conditions noted are these: HepG2 microtubule cytoskeleton imaging, actives raise or lower the signal. In short, it runs like this:
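Compounds were applied to HepG2 cells for 24 hours across 0.39–200 uM in duplicate, with final DMSO at 0.5% v/v. Fixed, permeabilized cells were labeled for alpha-tubulin and nuclei, and tubulin fluorescence was quantified by imaging, fitted bidirectionally against DMSO.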

Experiment [5] is described as follows: APR_HepG2_MitoticArrest_24hr: Apredica 24-hour HepG2 Assay for Mitotic Arrest (AID 2282910). The conditions noted are these: high-content imaging, actives raise or lower the signal. In a few lines:
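Treatment lasted 24 hr in the human HepG2 line at 0.39–200 uM, solvent held at 0.5% DMSO. Fixed cells were stained with Hoechst 33342 and anti-phospho-histone H3, imaged at 20x, and analysed by gain- or loss-of-signal fitting against DMSO.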

Experiment [6] in a line: APR_HepG2_MitoMembPot_24hr: Apredica 24-hour HepG2 Assay for Mitochondrial Membrane Potential (AID 2282911). The conditions noted are these: imaging, actives raise or lower the signal. In a few lines: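 HepG2, 24 hr dosing, 10 concentrations 0.39–200 uM, 0.5% DMSO final. Live-cell MitoTracker Red CMXRos 250 nM 30 min, then 3.7% formaldehyde fix. HCS fluorescence imaging, 20x; bidirectional fit vs DMSO baseline.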

A short description of experiment [7]: APR_HepG2_MitoMass_24hr: Apredica 24-hour HepG2 Assay for Mitochondrial Mass (AID 2282912). The conditions noted are these: high-content imaging, actives raise or lower the signal. In a few lines:
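After 24 hr of treatment at 0.39 to 200 uM, HepG2 cells take up 250 nM MitoTracker Red CMXRos for 30 min and are then fixed with 3.7% formaldehyde. Per-well images are quantified, and any change in either direction is scored against solvent.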

Experiment [8] in a line: APR_HepG2_p53Act_24hr: Apredica 24-hour HepG2 Assay for p53 Activation (AID 2282913).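 Further: p53 protein immunofluorescence averaged per cell in HepG2 with Hoechst nuclei.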 The conditions noted are these: high-content imaging, actives raise or lower the signal. In a few lines: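 Read-out: Cy5 immunofluorescence for p53 in fixed, permeabilized HepG2, imaged by HCS with Hoechst-defined nuclei. Dosing was 24 hr at 0.39–200 uM in 0.5% DMSO. Curves were fitted bidirectionally relative to DMSO.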

The nature of experiment [9]: APR_HepG2_CellCycleArrest_72hr: Apredica 72-hour HepG2 Assay for Cell Cycle Arrest (AID 2282914). The note with it: high-content imaging, actives raise or lower the signal. In short, it runs like this:
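HepG2, 72 hr exposure, 10-point 0.39–200 uM, duplicate, 0.5% DMSO final. Fix 3.7% formaldehyde 30 min RT, Triton X-100 0.5%, Hoechst 33342 2 ug/mL. ArrayScan 20x, six fields/well; DNA content per nucleus; bidirectional fit vs DMSO.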

Experiment [10] in a line: APR_HepG2_NuclearSize_24hr: Apredica 24-hour HepG2 Assay for Nuclear Size (AID 2282907). The conditions noted are these: high-content imaging, actives raise or lower the signal. In short, it runs like this: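 Nuclear size is measured by fluorescence high-content imaging of Hoechst-labelled HepG2 nuclei after 24 hr of treatment (0.39–200 uM, 0.5% DMSO). Cells are fixed in 3.7% formaldehyde before staining, and DMSO serves as the baseline for bidirectional curve fitting.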

Results filed as inconclusive are left out. The source made the active and inactive calls. How the source made its calls, unless noted: active means hit-call score of the fitted dose curve at least 0.9, where 1 is the maximum; inactive means score below 0.9.

Consider `Cc1cccc(N)c1`, for which the compound was called inactive in [1], in experiment [2], in experiment [3], in experiment [4], in [5] and in experiment [6]. The call in experiment [7], in experiment [8] and in experiment [9] was inactive.
Regarding `CCOC(=O)c1ccccc1N`, the call in experiment [1] was inactive.
Consider `NC(=O)C(F)(F)C(F)(F)F`, for which the AC50 in experiment [1] was 20.5 µM (active).
The same measure, in the same setting: the value for `CCCCOCCOP(=O)(OCCOCCCC)OCCOCCCC` was 10.5 µM (active).
On to `Clc1ccc(Oc2ccccc2)cc1`, for which the compound was called inactive in [1].
On to `CC(C)CBr`, for which the outcome in [1] was inactive.
On the same count and under the same terms, the value for `O=C(O)C=CC(F)(C(F)(F)F)C(F)(F)F` was “inactive”; that for `CCOP(=S)(OCC)SCn1nnc2ccccc2c1=O` was “inactive”; that for `CC(O)C#N` (centres undefined) was “inactive”.
The same measure, in the same setting: next, `CC(=O)CCc1ccc2c(c1)OCO2`: “inactive”; `O=[N+]([O-])c1cc(Cl)ccc1Cl`: “inactive”.
On to `FC(F)(F)c1ccc(Cl)cc1`, for which the result in experiment [1] was inactive.
In the case of `OCC(F)(F)OC(F)(F)C(F)(F)OC(F)(F)C(F)(F)OC(F)(F)CO`, the half-maximal activity concentration (AC50) in experiment [1] is 0.976 µM (active).
For `C/C(=N\NC(=O)Nc1cc(F)cc(F)c1)c1ncccc1C(=O)O`, the AC50 in [1] was 0.265 µM (active).
In the case of `COC(N)=O`, the result in [1] was inactive.
Take `O=c1[nH]c2ccccc2c(=O)o1`: in [1], the outcome was inactive.
For `Cc1c([N+](=O)[O-])cc2c(c1[N+](=O)[O-])C(C)(C)CC2(C)C`, in experiment [1], the compound was called inactive.
Same read-out and setting: the value for `CC(=O)c1ccc(-c2ccccc2)cc1` was “inactive”; that for `CCOP(=S)(OCC)SCSc1ccc(Cl)cc1` was “inactive”.
As to `ClC1=C(Cl)C2(Cl)C3C(Cl)C(Cl)CC3C1(Cl)C2(Cl)Cl` (centres undefined), the compound was called inactive in experiment [1], in experiment [10], in [6] and in experiment [9]. Besides, the AC50 is 27.8 µM (active) in experiment [2]; 156 µM (active) in experiment [4]; 65.1 µM (active) in [5]; 48.9 µM (active) in [7]; 82.6 µM (active) in [8].
In the case of `NNC(N)=S`, the compound was classed as inactive in [1].
In the case of `CCCCN(CCCC)SN(C)C(=O)Oc1cccc2c1OC(C)(C)C2`, the call in experiment [1], in experiment [4] and in experiment [6] was inactive. Moreover, the AC50 in experiment [2] is 48.4 µM (active); in [3], 98 µM (active); in experiment [5], 79.2 µM (active); in experiment [7] it was 92.7 µM (active); in experiment [9] it was 23.3 µM (active).
For the compound `N#Cc1ccc(O)cc1`, in experiment [1], the compound was called inactive.
On the same count and under the same terms, next, `COC(=O)C(F)(F)C(F)(F)OC(F)(C(F)(F)F)C(F)(F)OC(F)=C(F)F` (centres undefined): “inactive”; `CO/N=C(/C(=O)OC)c1ccccc1COc1ccccc1C`: “inactive”.
Consider `C=CC(=O)OCC(F)(F)C(F)F`, for which the compound was called inactive in experiment [1].
For `CC(Cl)(Cl)C(=O)O`, the result in [1], in experiment [2], in experiment [3], in experiment [4], in experiment [5] and in experiment [6] was inactive. Moreover, the compound was classed as inactive in experiment [7] and in experiment [9].
For `O=C(CBr)OCc1ccccc1`, in [1], the call was inactive.
As to `O=S(=O)(c1ccc(O)cc1)c1ccc(O)cc1`, the half-maximal activity concentration (AC50) in experiment [1] was 2.18 µM (active).
On to `N#Cc1c(-c2ccc(Cl)cc2)[nH]c(C(F)(F)F)c1Br`, for which, in [1], the outcome was inactive.
Same read-out and setting: the value for `COP(=O)(O)OC` was “inactive”.
For the compound `CCCCN(CC)C(=O)SCCC`, the outcome in experiment [1] was inactive.
Same read-out and setting: the value for `O=C(O)C(F)(F)OC(F)(F)C(F)(F)OC(F)(F)F` was “inactive”; that for `N#Cc1cc([N+](=O)[O-])ccc1N` was “inactive”; that for `CCOP(=O)(O)C(N)=O` was “inactive”.
As for `O=S1(=O)OCC2C(CO1)C1(Cl)C(Cl)=C(Cl)C2(Cl)C1(Cl)Cl` (centres undefined), the AC50 in experiment [1] is 0.0213 µM (active).
With `ClC(Cl)=C(c1ccc(Cl)cc1)c1ccccc1Cl`, the call in experiment [1] was inactive.
Still for that read-out and setting: the value for `Cc1cc(C)c(C(=O)P(=O)(c2ccccc2)c2ccccc2)c(C)c1` was “inactive”; that for `CCOP(=S)(NC(C)C)Oc1ccccc1C(=O)OC(C)C` (centres undefined) was “inactive”.
As for `ClC(Cl)c1ccccc1`, the compound was classed as inactive in experiment [1], in experiment [2], in experiment [4], in experiment [5], in experiment [6] and in [7]. In [9], the outcome was inactive.
Regarding `c1ccc2c(c1)Nc1ccccc1S2`, the result in experiment [1], in [4], in [5], in [7], in [8] and in [9] was inactive. For the same compound, the values for the AC50 in experiment [2] and in [6] were 9.76 µM (active) and 107 µM (active), respectively.
With `O=[N+]([O-])c1ccc(Cl)c(Cl)c1`, the outcome in experiment [1], in experiment [2], in experiment [4], in experiment [5], in experiment [6] and in [7] was inactive. Moreover, in experiment [9], the compound was classed as inactive.
Take `CCOC(=O)c1ccccc1C(=O)OCC`: the compound was classed as inactive in [1], in experiment [2], in experiment [4], in experiment [5], in experiment [6] and in [7]. The call in experiment [8] and in [9] was inactive.
With `c1cc2c3c(cccc3c1)CC2`, the compound was called inactive in experiment [1], in [2], in experiment [4], in experiment [5], in experiment [6] and in experiment [7]. The compound was classed as inactive in [8] and in experiment [9].
Turning to `CCC(C)(C)c1ccc(O)cc1`, the AC50 in experiment [1] was 2.14 µM (active); in experiment [5], 107 µM (active); in [6], 100 µM (active); in [8], 109 µM (active); in experiment [9] it was 108 µM (active). Besides, the compound was called inactive in experiment [2], in experiment [4] and in [7].
Regarding `CCOS(=O)(=O)OCC`, the call in [1], in [2], in [4], in experiment [5], in experiment [6] and in experiment [7] was inactive. In addition, the outcome in experiment [8] and in experiment [9] was inactive.
With `CCCCN(CCCC)N=O`, the call in experiment [1], in [2], in experiment [4], in experiment [5], in [6] and in experiment [7] was inactive. In addition, the compound was called inactive in experiment [8] and in experiment [9].
For the compound `O=C(O)C(Cl)Cl`, the result in experiment [1], in experiment [2], in experiment [4], in experiment [5], in experiment [6] and in experiment [7] was inactive. The compound was called inactive in [9].
For the compound `CC(C)(C)OOC(C)(C)C`, the result in experiment [1], in experiment [2], in [4], in experiment [5], in experiment [6] and in experiment [7] was inactive. In addition, the compound was classed as inactive in experiment [8] and in experiment [9].
On to `O=P(Oc1ccccc1)(Oc1ccccc1)Oc1ccccc1`, for which the call in experiment [1], in [6] and in experiment [7] was inactive. In addition, the AC50 was 83.5 µM (active) in experiment [2]; 83 µM (active) in experiment [4]; 67.5 µM (active) in experiment [5]; 67.6 µM (active) in [8]; 75.5 µM (active) in [9].
With `CCOc1ccc(C(C)(C)COCc2cccc(Oc3ccccc3)c2)cc1`, the outcome in [1], in [2], in [4], in experiment [5], in experiment [6] and in experiment [7] was inactive. Further, the outcome in experiment [8] was inactive. Besides, in [9], the AC50 was 85.5 µM (active).
On to `CSC(C)(C)C=NO`, for which the compound was classed as inactive in experiment [1], in experiment [2], in experiment [4], in experiment [5], in experiment [6] and in experiment [7]. The outcome in experiment [9] was inactive.
For the compound `CCN(CC)c1ccccc1`, the result in [1], in experiment [2], in experiment [4], in experiment [5], in [6] and in experiment [7] was inactive. Moreover, the call in experiment [8] and in experiment [9] was inactive.
With `CCOP(=S)(OCC)SCSCC`, the AC50 in [1] was 19.7 µM (active); in [2] it was 114 µM (active); in experiment [9], 111 µM (active). Further, the compound was called inactive in experiment [4], in [5], in experiment [6] and in experiment [7].
